This is one part of a sample in which hits are shown more often than they occur.
Dicer inh: inhibitors of Dicer pre-microRNA processing, primary screen, biochemical, cat-ELCCA, chemiluminescence; z-score at 25 µM; Endoribonuclease Dicer (Homo sapiens), Q9UPY3; 6% of 47,000 active; cat-ELCCA pre-miR-21 Dicer processing; hits give high values; in the data active = z-score above about 3, passing the limit was not always enough;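 note: plate controls were vehicle for no effect and no enzyme for full effect; higher signal means more uncleaved substrate so more Dicer inhibition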
* = called active by the depositor.

SMILES	Dicer inh
N#C/C(=C\Nc1cccc(Cl)c1F)S(=O)(=O)c1ccc(Cl)cc1	-0.08
CC1=C(C(=O)OC(C)C)C(c2ccccc2OC(C)C)C2=C(CCCC2=O)N1 (stereo unspecified)	-0.52
CC(C)(C)c1ccc(-c2nc(-c3ccccn3)no2)cc1	2.36
CC(=O)CSc1nc(SCC(C)=O)c2cnc(N3CCCC3)nc2n1	-1.53
COc1ccc(O)c(C2=NN3C(C2)c2cccc(OC)c2OC3c2cccs2)c1 (stereo unspecified)	3.49*
O=C(NCCN1CCOCC1)c1cc2nc(-c3ccc(Br)cc3)cc(C(F)(F)F)n2n1	1.32
Nc1ccc2oc(-c3cccc4ccccc34)nc2c1	5.22*
O=C(Nc1ccc(-c2ccccn2)s1)N1CCOCC1	-0.4
CC(C)(C)NC1CC(=O)N(c2ccccc2)C1=O (stereo unspecified)	-2.21
CCOC(=O)C1=C(C)NC2=C(C(=O)CC(c3ccc(Cl)cc3)C2)C1c1ccc(N(C)C)cc1 (stereo unspecified)	1.68
CCOC(=O)C1=C(C)NC2=C(C(=O)CC(c3ccccc3)C2)C1c1cc(C)sc1SC (stereo unspecified)	0.21
O=c1[nH]c(=O)n(C2O[C@H](CO)[C@@H](O)[C@H]2O)cc1Br (stereo partly specified)	1.43
COCCCNC(=S)N/N=C/c1ccc(O)cc1	-0.81
Cc1ccc(S(=O)(=O)N(C(=O)c2ccncc2)c2ccc3oc(=O)sc3c2)c(C)c1	7.67*
C=CCn1c(=S)sc2c(SCC(=O)Nc3nccs3)ncnc21	0.09
Nc1nc2c(-c3ccccc3)c(C(F)(F)F)sc2s1	4.17*
CCOc1c(N2CCOCC2)c(=O)c1=O	0.88
c1ccc(-c2noc(CSc3nnc(-c4ccco4)n3-c3ccccc3)n2)cc1	0.44
Cc1ccc(S(=O)(=O)Nc2cc(Cl)c3oc4c(c3c2)C(=O)CCC4)c(C)c1	3.13*
Cc1ccc(Sc2c(C(=O)O)cnc3c2c(C)nn3C)cc1	-0.49
CCCCC1(O)C(=O)c2ccccc2N(C)C1=O (stereo unspecified)	-1.29
Cn1c(=O)c2c(nc(SCc3cc4c(cc3Cl)OCO4)n2C)n(C)c1=O	0.59
CCNc1cc(NC(C)C)nc(Oc2ccc(OCC(=O)OC)nn2)n1	0.7
CC(=O)Oc1ccc2c(=O)c(Oc3ccc(Cl)cc3)c(C(F)(F)F)oc2c1	-0.22
CC(=O)Nc1scc(C)c1-c1nc2ccccc2s1	-0.01
SMILES	Dicer inh
CCOC(=O)c1c(NC(=O)c2ccco2)sc2c1CCC(C(C)(C)C)C2 (stereo unspecified)	0.15
CN(C(=O)c1cn(C)c(=O)cc1C(F)(F)F)c1ccc(Cl)cc1	-0.58
COc1ccccc1C1Nc2ccccc2-c2nnc(SC)nc2O1 (stereo unspecified)	-0.54
CCOc1ccc(C2C(C(=O)c3ccc(C)cc3)=C(C(=O)OC)Nc3nnnn32)cc1 (stereo unspecified)	1.47
CN(C)c1ccc(CNc2nc3ccccc3n2CCN2CCCCC2)cc1	2.23
CC(=O)Nc1c(-c2ccccc2)oc2ccccc2c1=O	3.31*
CCN(CC)c1ccc([N+](=O)[O-])c(N(CC)CC)n1	-1.52
COc1cc2c(cc1OC)-c1c(C#N)c(-c3ccc(Cl)cc3)c(C(=O)c3cccs3)n1CC2	-0.34
CCCCCCSc1nnc2[nH]c(=O)cc(N)n12	3.82*
O=S(=O)(O)c1ccc2c(c1)Cc1cc(S(=O)(=O)O)ccc1-2	-0.48
CCc1ccc(C2OC3(C(=O)c4ccccc4C3=O)C3C(=O)N(c4cccc(F)c4)C(=O)C23)cc1 (stereo unspecified)	-0.25
CCN1CCN(C(=O)c2c(C)oc3c2cc(OC(C)=O)c2ccccc23)CC1	-2.82
CCn1nc(-c2ccncc2)nc2c(=O)n(C)c(=O)nc1-2	-6.36
Cc1c(CN2CCc3ccccc3C2)sc2ccccc12	4.82*
N#Cc1c(NC(=O)C(=O)c2c[nH]c3ccccc23)sc2c1CCCC2	4.57*
O=S(=O)(c1ccccc1)n1nccc1C(c1ccccc1)c1ccccc1	1.38
CSc1nnc2c(n1)OC(c1ccc(O)c(O)c1)Nc1ccccc1-2 (stereo unspecified)	4.4*
Cc1ccnc(NC(c2ccc(N(C)C)cc2)c2ccc3cccnc3c2O)c1 (stereo unspecified)	6.27
O=c1c2ccccc2sc2ccc(C(F)(F)F)cc12	-0.22
CS(=O)(=O)Nc1ccc(Cl)cc1	-1.16
Cc1cc(=O)oc2cc(NS(=O)(=O)c3cccs3)ccc12	-1.83
Cc1ccc(-c2nc3cc(N)ccc3o2)cc1N	0.6
CCCCCCn1c(NCc2cccs2)nc2ccccc21	2.3
Cc1ccc(N2C(=O)C3ON(c4ccccc4)C(c4cccnc4)C3C2=O)cc1 (stereo unspecified)	-0.52
CCCCNC(=O)N(C)C1CC2C=CC1C2 (stereo unspecified)	1.2
SMILES	Dicer inh
Cc1cc(C)c2c(=O)n(C(=O)c3ccco3)sc2n1	-0.65
COc1ccc(OCc2nc(C#N)c(N3CCN(c4ccccc4)CC3)o2)cc1	3.05*
CCOc1ccc(-c2nc(-c3ccc(Cl)cc3)no2)cc1OCC	3.65*
Cc1nc(C(F)(F)F)ccc1C(=O)NCCNC(=O)OC(C)(C)C	4.36*
COc1cc(OC)c2nc(C)c3c(c2c1)CN(C(=O)Nc1ccccc1)C3	-0.16
Cc1cc(C(=O)NNC(=O)C(Cl)(Cl)Cl)nn1-c1c(Cl)cc(Cl)cc1Cl	-0.66
Cc1ccc2[nH]c(=O)c(-c3noc(-c4ccco4)n3)cc2c1	-0.44
CCOC(=O)NC1(NCC(C)C)Oc2ccccc2O1	5.96*
FC(F)(F)c1cc(N2CCOCC2)c2cccc(Cl)c2n1	-0.09
CCCCSc1nnc2[nH]c(=O)cc(N)n12	2.47
COc1ccc(-c2cc(=O)c3cc(Cl)ccc3o2)cc1	-1.02
O=C(CN1CCOCC1)NN1CC(=O)N(c2ccccc2)CC1=O	2.2
CC1CCc2c(sc3nc(SCC(N)=O)n(-c4ccccc4)c(=O)c23)C1 (stereo unspecified)	1.27
COc1ccc(NC(=O)c2ccc(C)cc2N)c(N)c1	-0.73
CCCCc1c(O)nc(SCCN(CC)CC)n(-c2ccccc2)c1=O	3.32*
COc1cc2c(c(OC)c1OC)C(=O)/C(=C/N(C)C)C2	-2.3
O=C(O)/C=C/C(=O)NNC(=O)c1sc2ccccc2c1Cl	0.76
C=CCNc1oc(-c2ccc(C)cc2)nc1C#N	-0.92
CSC1=N/C(=C/c2cccnc2)C(=O)N1CCOc1ccccc1Cl	1.06
Fc1ccc(NC(=S)NCCNC(=S)Nc2ccc(F)cc2F)c(F)c1	-1.11
O=C(Nc1nnc(C2CC2)s1)Nc1cccc2ccccc12	1.09
COc1cc2ncnc(Sc3ccc(C)cc3)c2cc1OC	-3.03
O=C1CCC(=O)N1CNc1ccc(Cl)cc1	3.97*
COc1cccc(C2Oc3ccccc3C3CC(c4cc(OC)ccc4O)=NN32)c1 (stereo unspecified)	0.91
Cc1cc(C)c2oc(-c3ccc(C)c(NC(=O)c4ccc([N+](=O)[O-])o4)c3)nc2c1	1.96
O=C(Nc1cc2ccccc2s1)NC1Cc2ccccc2C1	-0.16
Cc1cc([N+](=O)[O-])nn1Cc1cccc(C(=O)O)c1	0.47

Screening data deposited in PubChem BioAssay by Center for Chemical Genomics, University of Michigan.
